This is a sample that favours compounds with a hit; in the whole collection about 1.6% have one here.
KCNQ2 enhance: KCNQ2 (rat) channel potentiation. 310,000 compounds, 0.54% hits. B-score at 10 µM. CHO-K1 KCNQ2, FluxOR thallium flux fluorescence; active compounds read high. O88943. AID 2239;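 active = fluorescence ratio B-score at least 3 SD of library B-scores, with initial fluorescence B-score within 3 of them, cut at about 5.3 in these data; same plate scores as AID 2156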;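 note: B-score of peak minus minimum over baseline fluorescence ratio after K+ and Tl+ stimulus; positive B-score means potentiation of KCNQ2 with more thallium influx and brighter signal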
KCNQ2 block: inhibitors of rat KCNQ2 potassium channel; O88943; CHO-K1 KCNQ2, FluxOR thallium flux, 20 min; active compounds read low; B-score at 10 µM; 310,000 compounds, 1.1% hits; AID 2156;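 active = fluorescence ratio B-score at most minus 3 library SDs, with starting brightness B-score within 2 library SDs, cut at about -5.5 in these data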
Numbers without * were called inactive.

`COc1ccc2oc(C(=O)N3CCN(C(=O)c4ccco4)CC3)c(C)c2c1` gave KCNQ2 enhance 3.3 and KCNQ2 block inactive.
Cn1c(=O)c2c([nH]c(=S)n2Cc2ccc(Cl)cc2)n(C)c1=O was read as KCNQ2 block inactive.
`COc1ccc(-c2nnc(Nc3nc4c(OC)cccc4s3)o2)c(OC)c1` gave KCNQ2 enhance 0.68 and KCNQ2 block inactive.
`NC(=NCCc1c[nH]c2ccccc12)NS(=O)(=O)c1ccc(F)cc1` gave KCNQ2 enhance 0.95 and KCNQ2 block inactive.
`CCOC(=O)C1=NN(c2cccc(Cl)c2)C2=NC(C)=C(C(=O)OC)C(c3cccs3)N12` (configuration not stated) gave KCNQ2 enhance -5.7 and KCNQ2 block -5.7*.
Screening CC1CN(C(=O)N2c3ccccc3Sc3ccccc32)CC(C)O1 (configuration not stated) returned KCNQ2 enhance -6.2 and KCNQ2 block -6.2*.
CCn1nc(C(=O)OCC(=O)NC(C)C)c2ccccc2c1=O was read as KCNQ2 block inactive.
For O=c1[nH]c(C(F)(F)F)nc2ccccc12 the results were KCNQ2 enhance 0.68 and KCNQ2 block inactive.
Screening Oc1c(CN2CCOCC2)cc(-c2ccccc2)cc1CN1CCOCC1 returned KCNQ2 block inactive.
CSc1ccc(-c2sc(Nc3cccc4ccccc34)n[n+]2-c2ccccc2)cc1 was read as KCNQ2 enhance -5.6 and KCNQ2 block -5.6*.
CCCCCCC(O)(c1ccccc1)C(CN1CCOCC1)c1ccccc1 (configuration not stated) was read as KCNQ2 enhance 0.4 and KCNQ2 block inactive.
Cc1cccc(C(=O)NNC(=O)c2ccc(Cl)cc2)c1O was read as KCNQ2 enhance 0.27 and KCNQ2 block inactive.
`Cc1ccc(C(=O)c2ccc([N+](=O)[O-])cc2)cc1C` gave KCNQ2 enhance 5.6* and KCNQ2 block inactive.
`COc1ccccc1C(=O)NC(=O)COC(=O)CN1C(=O)NC(C)(C)C1=O` gave KCNQ2 block inactive.
O=C1OCC(c2ccccc2)=C1c1ccccc1 was read as KCNQ2 enhance 1 and KCNQ2 block inactive.
`O=C(CNS(=O)(=O)c1cccs1)NCc1ccccc1` gave KCNQ2 enhance 0.23 and KCNQ2 block inactive.
For C=Cn1cc[n+](CC(=O)C(C)(C)C)c1 the results were KCNQ2 block inactive.
For Cc1ccc(CNC(=O)C(=O)NCC2CCCN2S(=O)(=O)c2cc(C)ccc2C)cc1 (configuration not stated) the results were KCNQ2 block inactive.
Screening CCOC(=O)N1CCN(C(=O)CN(c2cccc(C)c2)S(=O)(=O)c2ccc(C)cc2)CC1 returned KCNQ2 enhance 1.1 and KCNQ2 block inactive.
CN1CCN(CCCNC(=O)c2ccc(CSCc3cccc(Cl)c3)o2)CC1 was read as KCNQ2 enhance 1.2 and KCNQ2 block inactive.
Screening COc1ccc(C2c3c(oc4ccccc4c3=O)C(=O)N2CCCN2CCOCC2)cc1 (configuration not stated) returned KCNQ2 block inactive.
`COc1ccc(-c2[nH]ncc2CN(CCO)CC23CC4CC(CC(C4)C2)C3)c(OC)c1` gave KCNQ2 block inactive.
For CCC(C)n1cnc2c(c1=O)c1nc3ccccc3nc1n2Cc1ccc2c(c1)OCO2 (configuration not stated) the results were KCNQ2 enhance 0.06 and KCNQ2 block inactive.
O=C(c1ccc2c(c1)OCCCO2)N1CCCCC1 was read as KCNQ2 enhance 1.2 and KCNQ2 block inactive.
Screening CC(C)=CCc1c(O)c(CC=C(C)C)c2c(c1O)C(=O)CC(c1ccc(O)cc1)O2 (configuration not stated) returned KCNQ2 block inactive.
CC(C)(C)n1nnnc1C(c1cccnc1)N(Cc1ccccc1)Cc1ccco1 (configuration not stated) was read as KCNQ2 block inactive.
COC(=O)c1nn(C23CC4CC(CC(C4)C2)C3)c2c1C(=O)N(c1ccc(Br)cc1)C2=O was read as KCNQ2 enhance -6.5 and KCNQ2 block -6.5*.
For COc1ccc(-c2cc(C)no2)cc1S(=O)(=O)N(C)c1ccc(C)c(C)c1 the results were KCNQ2 block inactive.
Cc1cccc(-c2noc(CN(C(=O)C34CC5CC(CC(C5)C3)C4)C(C)C)n2)c1 was read as KCNQ2 enhance -5.7 and KCNQ2 block -5.7*.
Cc1cc(C)c2c(N)c(C(=O)Nc3c(C)n(C)n(-c4ccccc4)c3=O)sc2n1 was read as KCNQ2 block inactive.
For CSc1ccc(CN(C)C(=O)C(Cc2ccccc2)NC(=O)c2ccccc2)cc1 (configuration not stated) the results were KCNQ2 enhance -5.5 and KCNQ2 block -5.5*.
`CCOC(=O)CSC1=C(C#N)C(c2ccco2)C(C(=O)Nc2cccc(C(F)(F)F)c2)=C(C)N1` (configuration not stated) gave KCNQ2 enhance -7.2 and KCNQ2 block -7.2*.
For CCOc1ccc(CN(C)C(C)C(=O)NCCc2ccc(F)cc2)cc1 (configuration not stated) the results were KCNQ2 enhance 0.06 and KCNQ2 block inactive.
For CN(C)CCNc1ncnc2c1sc1nc(-c3ccccc3)c3c(c12)CCCC3 the results were KCNQ2 enhance -7.8 and KCNQ2 block -7.8*.
